Measured values as given in PubChem BioAssay (NCATS).
Results filed as inconclusive are left out. Entries that show only a call come without a potency. Unmarked numbers belong to inactive results. Calls of active or inactive are those of the source. The call rests on the fitted dose curve; in most records, active means well fitted curve in the direction sought with a large enough effect; inconclusive means small, poorly fitted or top-dose-only effect, or another doubt; inactive means no such curve, though single readings can be large; an effect the other way counts as inactive or inconclusive.

What was measured:
[1] = molecular target: Cellular tumor antigen p53 (Homo sapiens) (UniProt P04637); assay: Primary qHTS for small molecule compounds that upregulate eGFP-tagged delta133p53alpha (in N-terminal) cells. (AID 2060322); conditions: NCI-H358 eGFP-delta133p53alpha fluorescence, 24 h; activation: stronger effect = higher value; further: nearly all actives have a fitted effect of over 75% in size; further: potency means the concentration at half of the fitted maximal effect; on activation: series mostly up to about 56 µM
Cellular tumor antigen p53 (Homo sapiens), sequence (P04637 whole entry, looked up): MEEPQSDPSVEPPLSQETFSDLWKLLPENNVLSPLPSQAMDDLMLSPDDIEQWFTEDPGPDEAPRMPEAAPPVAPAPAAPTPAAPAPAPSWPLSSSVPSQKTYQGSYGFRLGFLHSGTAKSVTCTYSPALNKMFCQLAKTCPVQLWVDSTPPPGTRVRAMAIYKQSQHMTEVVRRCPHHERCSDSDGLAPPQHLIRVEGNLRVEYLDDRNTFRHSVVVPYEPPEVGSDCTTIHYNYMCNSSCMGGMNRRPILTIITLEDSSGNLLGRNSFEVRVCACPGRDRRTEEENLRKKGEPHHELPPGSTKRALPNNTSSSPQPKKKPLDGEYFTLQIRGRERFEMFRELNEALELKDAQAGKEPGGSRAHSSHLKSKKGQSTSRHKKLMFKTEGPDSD
Outline: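 NCI-H358 cells pre-induced 24 h with 10 ng/ml doxycycline to express N-terminal eGFP-delta133p53alpha, then dosed 24 h at 37C without doxycycline; fixed, Hoechst-stained, GFP intensity by laser scanning cytometry, normalized to DMSO (0%) and 57.5 uM 5-azacytidine (100%).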

[2] = molecular target: Aldehyde dehydrogenase, mitochondrial (Homo sapiens) (UniProt P05091); assay: qHTS for Inhibitors of the Aldehyde Dehydrogenase Family (ALDH2) Primary screen (AID 2061308); further: nearly all actives have a fitted effect of over 55% in size
[3] = molecular target: Retinaldehyde dehydrogenase 3 (Homo sapiens) (UniProt P47895); assay: qHTS for Inhibitors of the Aldehyde Dehydrogenase Family (ALDH1A3) Primary screen (AID 2061315)

Compound	activation [1]	Potency [2]	Potency [3]	activity change, negative = inhibition [2]	activity change, negative = inhibition [3]	Potency [1]
CC1CCC2C(C)(C)C(O)C(O)CC2(C)C12Cc1c(O)cc(CO)c(C=O)c1O2 (stereo not drawn)	0.763%	inactive	inactive			
O=S(=O)(c1ccccc1)c1cnc2c(N3CCNCC3)cccc2c1	27%	inactive	inactive			
C=CC(C)(CCC=C(C)C)O[C@@H]1O[C@H](CO)[C@@H](O)[C@H](O)[C@H]1O (stereo partly drawn)	3.57%	inactive	inactive			
C[C@@H]1O[C@@H](O[C@H]2[C@H](O)[C@@H](O)[C@H](OC[C@H]3O[C@@H](OC(=O)[C@]45CCC(C)(C)C[C@H]4C4=CCC6[C@@]7(C)CC[C@H](O[C@@H]8OC[C@H](O)[C@H](O[C@@H]9O[C@H](CO)[C@@H](O)[C@H](O)[C@H]9O)[C@H]8O)[C@@](C)(CO)C7CC[C@@]6(C)[C@]4(C)CC5)[C@H](O)[C@@H](O)[C@@H]3O)O[C@@H]2CO)[C@H](O)[C@H](O)[C@H]1O (stereo partly drawn)	-10.7%			1.57% [at 11.2 µM]	14.6% [at 11.2 µM]	
CC1(CCC(=O)O)C(=O)C=CC23CC4CC(OC4(C)C2O)C13 (stereo not drawn)	6.87%	inactive	inactive			
C=C1C(=O)O[C@@H]2C[C@H](C)[C@@]3(O)C=C(C(C)=O)[C@]4(CC3C[C@H]12)C(=O)O[C@H]1C[C@@H](C)C(CCC(C)=O)=CC[C@H]14 (stereo partly drawn)	4.46%	inactive	inactive			
COc1ccc2c3ccnc4ccc(=O)n(c2c1)c43	17%	inactive	inactive			
CCCCCCCCC(=O)N[C@H](CN1CCCC1)[C@H](O)c1ccc2c(c1)OCCO2	-1%	inactive	inactive			
CC(O)(CC(=O)O)CC(=O)O[C@@H]1[C@@H](O)[C@H](OCCc2ccccc2)O[C@H](CO)[C@H]1O (stereo partly drawn)	3.82%	inactive	inactive			
CC1(C)[C@@H]2CC=C(CO[C@@H]3O[C@H](CO[C@@H]4OC[C@H](O)[C@H](O)[C@H]4O)[C@@H](O)[C@H](O)[C@H]3O)[C@H]1C2	-4.46%	inactive	inactive			
C=C1CC[C@@H]2C(C)(C)CCC[C@@]2(C)[C@@H]1CC/C(=C/C(=O)OC)COC(C)=O	-31.3%	inactive	inactive			
CCOC(=O)c1cc(C#N)c(N2CCC(C(=O)NS(=O)(=O)Cc3ccccc3)CC2)nc1C	5.67%	inactive	inactive			
C=C1[C@@H]2[C@H]3OC(=O)C(=C)[C@@H]3CC[C@@](C)(O)[C@@H]2C[C@@H]1O[C@@H]1O[C@H](CO)[C@@H](O)[C@H](O)[C@H]1O	15.2%	inactive	inactive			
CCCC(=O)C1(c2ccccc2)CCN(C(=O)[C@@H](Cc2ccc(OC)cc2)NC(=O)[C@@H](N)Cc2cncn2C)CC1	4.3%	inactive	inactive			
Nc1nc2c(ncn2CCC(CO)CO)c(=O)[nH]1	-5.36%	inactive	inactive			
O=C(Nc1ccn[nH]1)c1c(F)cccc1F	12.3%	inactive	inactive			
CC(C)=CCC/C(C)=C/COCC1OC(n2ccc(=O)[nH]c2=O)C(O)C1O (stereo not drawn)	17%	inactive	inactive			
C[C@@H]1C(=O)O[C@H](C)[C@H]1CC(=O)[C@](C)(O)[C@H]1CC[C@@]2(O)C3=CC(=O)[C@@H]4C[C@@H](O)[C@@H](O)C[C@]4(C)C3CC[C@]12C (stereo partly drawn)	-6.11%	inactive	inactive			
CC(C)(O)/C=C/C(=O)[C@](C)(O)[C@H]1[C@H](O)C[C@@]2(C)[C@@H]3CC=C4[C@@H](C=C(O[C@@H]5O[C@H](CO)[C@@H](O)[C@H](O)[C@H]5O)C(=O)C4(C)C)[C@]3(C)C(=O)C[C@]12C	-13.7%	inactive	inactive			
COc1cc(/C=C/C(=O)OC2CC(OC(C)=O)C(OC(C)=O)C3C2CCC2C(=O)OC(c4ccoc4)CC23C)ccc1O[C@@H]1O[C@H](CO)[C@@H](O)[C@H](O)[C@H]1O (stereo partly drawn)	-16%	inactive	inactive			
O=C(O)C[C@H]1CCC(=O)[C@@H]1C/C=C\CCOC1OC(CO)C(O)C(O)C1O (stereo partly drawn)	-3.82%	inactive	inactive			
C=C[C@@](C)(O)CC/C=C(\C)C(=O)O[C@@H]1[C@@H]2O[C@]2(C)[C@H]2[C@H](O[C@@H]3O[C@H](CO)[C@@H](O)[C@H](O)[C@H]3O)OC=C[C@@]12O	-3.57%	inactive	inactive			
CC(C)C1NC(=O)C(CC2(O)c3ccccc3N3C(=O)C(Cc4ccccc4)NC32)NC1=O (stereo not drawn)	-9.82%	inactive	inactive			
CC(=O)N[C@@H](CCCCN)C(=O)N(C)[C@@H](CC(C)C)C(=O)N[C@H](C(=O)N(C)[C@@H](Cc1ccccc1)C(=O)N[C@H](Cc1ccccc1)C(N)=O)C(C)C	7.67%			0.957% [at 5.59 µM]	0.0688% [at 5.59 µM]	
COC(C(=O)N1Cc2[nH]nc(NC(=O)c3ccc(N4CCN(C)CC4)cc3)c2C1)c1ccccc1 (stereo not drawn)		inactive	inactive			23.9 µM (active)
Nc1nonc1C(=Nc1ccc(F)c(Cl)c1)NO	-6.33%	inactive	inactive			

Compound	activation [1]	Potency [2]	Potency [3]	activity change, negative = inhibition [2]	activity change, negative = inhibition [3]	Potency [1]
CN(CC1(C)CCCO1)S(=O)(=O)c1ccc(Cl)c(S(N)(=O)=O)c1 (stereo not drawn)	-1.69%	inactive	inactive			
Cc1ccccc1N1CCN(S(=O)(=O)C[C@]23CC[C@H](C[C@@H]2NC(=O)[C@@H](N)CCS(C)(=O)=O)C3(C)C)CC1	3.67%	inactive	inactive			
CC(=O)OC1CCC2(C)C(CCC3(C)C2CC=C2C4C(C)C(C)CCC4(C)CCC23C)C1(C)C(=O)O (stereo not drawn)	-6.11%	inactive	inactive			
C=C1[C@H]2CC[C@]3(O)[C@@](CC[C@@H]4[C@](C)(C(=O)O)CCC[C@]43C)(C2)[C@H]1OC(=O)/C(C)=C\C	15.2%	inactive	inactive			
CCOc1ccc(-n2c(C(C)N(Cc3cccnc3)C(=O)Cc3ccc(F)c(C(F)(F)F)c3)nc3ncccc3c2=O)cc1 (stereo not drawn)		inactive	inactive			19 µM (active)
C1CCC[C@H]2CCCN3CC[C@@H](CCCCCC[C@@H]4CCCN5CC[C@@H](CC1)O[C@@H]45)O[C@@H]23	-4.33%			3.01% [at 0.092 µM]	-7.72% [at 0.092 µM]	
NC(N)=N/N=C/c1ccccc1Cl	3.67%	inactive	inactive			
COc1cc2c(cc1OC)[C@@H]1[C@H](O)[C@@H](OC)C=C3CCN(C2)[C@H]31		inactive	inactive			16.6 µM (active)
C[C@@H]1C[C@@H](O)[C@@]23CO[C@]2(CO)CCC[C@@H]3[C@@]12C[C@@H](c1ccoc1)OC2=O	24.4%	inactive	inactive			
COc1cc(/C=C/C(=O)OC2[C@H](O)CC(O)(C(=O)O)C[C@H]2O)ccc1O (stereo partly drawn)	7.63%	inactive	inactive			
NC(=O)C1=CC2C3C=CC2C(OC3=O)O1 (stereo not drawn)	27.5%	inactive	inactive			
CC(C)=CCc1ccc(Oc2c(O)cc(C)cc2CO)c(C(=O)O)c1O	3.82%	inactive	inactive			
O=C1CCC=CC1(O)C(=O)OCc1ccccc1O[C@@H]1O[C@H](CO)[C@@H](O)[C@H](O)[C@H]1O (stereo partly drawn)	15.3%	inactive	inactive			
CC(C(O)c1ccccc1)N(C)CCOC(c1ccccc1)c1ccccc1 (stereo not drawn)		inactive	inactive			21.9 µM (active)
CC(=O)O[C@@H]1CC[C@@]2(C)[C@H](CC[C@@H]3[C@@H]2C[C@H](OC(C)=O)[C@]2(C)[C@@H](C(C)=O)CC[C@@H]32)C1	5%	inactive	inactive			
COC(=O)CC[C@@H](C)[C@H]1CC[C@H]2[C@@H]3CC(=O)[C@H]4C[C@H](OC(C)=O)CC[C@]4(C)[C@H]3CC[C@]12C	-4.33%	inactive	inactive			
C=C1C(=O)OC2C=C(C)CC/C=C(\CO)CC(O)C12 (stereo not drawn)	9.92%	inactive	inactive			
C=C(C(=O)O)[C@@H]1CC[C@@]2(C)CC[C@@H](O)C(=C)C2C1 (stereo partly drawn)	22.9%	inactive	inactive			
NCCCC[C@H](NC(=O)[C@@H]1Cc2ccccc2CN1C(=O)CCC(=O)c1ccccc1)C(=O)NCC(c1ccccc1)c1ccccc1	-6.33%	inactive	inactive			
CC(=O)OC[C@]12[C@H](OC(C)=O)C(=O)[C@@H]3[C@@H](OC(C)=O)[C@@]14O[C@@]3(C)COC(=O)c1cccnc1[C@@H](C)[C@H](C)C(=O)O[C@@H]([C@H](O)[C@@H]2OC(C)=O)[C@]4(C)O	6.25%	inactive	inactive			
CCn1nnnc1NCc1ccc(C(C)C)cc1	3%	inactive	inactive			
C/C=C(/C)C(=O)O[C@H]1C[C@]2(C)O[C@@H]2[C@@H](OC(C)=O)[C@@]2(C)CC[C@@](O)(C(C)C)[C@H]12	-19.1%	inactive	inactive			
CC1(C)CCCC2(C)C1C(=O)C=C(C(=O)O)C2(O)C(=O)O (stereo not drawn)	41.2%	inactive	inactive			
C[C@@H]1C/C=C/C=C\C=C\C=C\[C@H](O[C@@H]2O[C@H](C)[C@@H](O)[C@H](N)[C@@H]2O)C[C@@H]2O[C@](O)(C[C@@H](O)C[C@H]3O[C@@H]3/C=C/C(=O)O1)C[C@H](O)[C@H]2C(=O)O	13.7%	inactive	inactive			
C[C@@]12CC3(S(=O)(=O)O)OC(O1)[C@]1(COC(=O)c4ccccc4)[C@H]3C[C@]21O[C@@H]1O[C@H](CO)[C@@H](O)[C@H](O)[C@H]1O	14.5%	inactive	inactive			
